Reference: ChEMBL document CHEMBL1201862, “PubChem BioAssay data set” (2004)
Hit rate of the full screen: of about 400,000 compounds, about 2,100 (0.53%) were called active. About 14% were inconclusive and are not listed. How the calls were made is not given here. Many of the other results were omitted from the sample, so actives are more common in it than they were.

target: Ataxin-2 (Homo sapiens) (UniProt Q99700); experiment: qHTS for Inhibitors of ATXN expression.; format: functional
Sequence (Q99700 whole entry): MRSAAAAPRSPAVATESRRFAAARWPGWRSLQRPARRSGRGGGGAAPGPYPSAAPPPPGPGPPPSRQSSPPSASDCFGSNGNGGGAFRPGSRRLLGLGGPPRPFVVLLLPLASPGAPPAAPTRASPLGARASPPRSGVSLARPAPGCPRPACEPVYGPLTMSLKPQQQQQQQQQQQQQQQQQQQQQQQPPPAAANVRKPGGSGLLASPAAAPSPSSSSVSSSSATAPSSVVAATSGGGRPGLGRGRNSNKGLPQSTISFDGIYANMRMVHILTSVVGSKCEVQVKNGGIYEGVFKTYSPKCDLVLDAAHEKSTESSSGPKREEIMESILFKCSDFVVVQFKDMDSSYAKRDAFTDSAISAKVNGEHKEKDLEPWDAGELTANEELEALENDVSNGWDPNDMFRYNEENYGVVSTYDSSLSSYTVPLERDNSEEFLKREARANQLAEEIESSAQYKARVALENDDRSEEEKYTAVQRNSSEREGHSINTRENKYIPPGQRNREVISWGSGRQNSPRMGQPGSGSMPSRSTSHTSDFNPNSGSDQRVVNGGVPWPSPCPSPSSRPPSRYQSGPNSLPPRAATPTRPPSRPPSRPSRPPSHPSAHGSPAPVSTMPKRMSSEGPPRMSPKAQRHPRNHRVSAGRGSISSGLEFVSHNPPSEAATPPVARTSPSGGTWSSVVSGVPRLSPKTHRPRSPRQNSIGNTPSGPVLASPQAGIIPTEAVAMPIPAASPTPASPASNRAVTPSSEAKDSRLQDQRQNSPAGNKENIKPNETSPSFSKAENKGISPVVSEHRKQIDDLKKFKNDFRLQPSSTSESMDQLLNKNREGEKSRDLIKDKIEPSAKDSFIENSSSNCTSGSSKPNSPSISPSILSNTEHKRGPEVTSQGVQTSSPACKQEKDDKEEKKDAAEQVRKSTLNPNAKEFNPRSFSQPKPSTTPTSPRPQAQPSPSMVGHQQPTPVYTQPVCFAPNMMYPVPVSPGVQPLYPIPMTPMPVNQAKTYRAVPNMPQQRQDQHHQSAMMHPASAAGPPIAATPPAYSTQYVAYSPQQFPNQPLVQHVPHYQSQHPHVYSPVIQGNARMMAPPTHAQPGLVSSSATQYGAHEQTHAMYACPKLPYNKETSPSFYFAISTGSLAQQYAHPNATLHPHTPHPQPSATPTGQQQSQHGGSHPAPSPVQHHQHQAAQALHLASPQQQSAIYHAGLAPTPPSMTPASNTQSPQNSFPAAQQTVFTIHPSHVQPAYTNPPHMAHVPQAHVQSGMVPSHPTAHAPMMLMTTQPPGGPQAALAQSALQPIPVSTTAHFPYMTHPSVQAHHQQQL

| SMILES | Potency |
| --- | --- |
| CCOC(=O)C1(C)C(=O)CC2c3nc4ccccc4cc3CN2C1=O (centres undefined) | inactive |
| O=[N+]([O-])c1cc(S(=O)(=O)N2CCCCCC2)ccc1Cl | 42.3 µM (active) |
| O=C(CC(=O)c1c(F)cccc1Cl)c1ccccc1O | inactive |
| CCOc1ccc(NC(=O)COc2ccc(C(=O)NCCc3ccccc3)cc2)cc1 | inactive |
| CN1CCC(N(C)C(=O)c2sc3cc(F)ccc3c2Cl)CC1 | inactive |
| COc1cc(Cl)cc(/C=N\NC(=O)c2ccc3c(c2)OCO3)c1O | inactive |
| CNc1nc(-c2cccs2)cc(C(F)(F)F)c1C#N | inactive |
| O=C(OCC1CCNCC1)c1ccc(F)cc1 | inactive |
| Cc1ccc(NCc2nnc(SCC(=O)O)n2-c2ccc(C)cc2)cc1 | inactive |
| C/N=c1\scc(C)n1/N=C/c1cc(Br)c(O)c(Br)c1 | inactive |
| CCn1c(=N)c(C(=O)NCC2CCCO2)cc2c(=O)n3cc(C)ccc3nc21 (centres undefined) | inactive |
| C=C1C(=O)OC2CC1C(O)CC(C)=CCCC(C)=CC(O)CC2C (centres undefined) | 15 µM (active) |
| COC(=O)C1=C(C)N(c2ccc(OC)cc2)C(C)=C(C(=O)OC)C1c1ccccc1 | inactive |
| O=C(CN1C(=O)NC2(CCc3ccccc32)C1=O)Nc1ccc(Br)cc1F (centres undefined) | inactive |
| Cc1c(C)c2cc3c(c(C)c2oc1=O)OCN(CCc1ccc(F)cc1)C3 | inactive |
| COc1cc(OC)cc(C(=O)NCCCCNC(=O)c2cc(OC)cc(OC)c2)c1 | inactive |
| CCCCN1C=C(C(=O)OC)C(c2ccccc2Cl)C(C(=O)OC)=C1 | inactive |
| Cc1c(N(C)S(=O)(=O)c2cccc(C(=O)NCc3cccnc3)c2)c(=O)n(-c2ccccc2)n1C | inactive |
| C=C(C)c1nc(Oc2ccccc2)nc(Oc2ccccc2)n1 | 33.6 µM (active) |
| Cc1cc(C)cc(OCC(O)CN2CCC(CN3C(=O)c4cccc5cccc(c45)C3=O)CC2)c1 (centres undefined) | 28.2 µM (active) |
| Oc1ccc(-c2nccc(-c3ccc(Cl)cc3)n2)cc1 | inactive |
| Cc1cc(C)cc(-n2c(SCC(N)=O)nc3c(oc4ccccc43)c2=O)c1 | 22.4 µM (active) |
| Cc1ccc(NC(=O)c2sc3nc(-c4ccc(F)cc4)ccc3c2N)cc1F | inactive |
| O=C(CCN1Cc2ccccc2C1)c1ccc2c(c1)OCCO2 | 25.1 µM (active) |
| Cc1nn(C)c(C)c1CCC(=O)N1CCCC(Nc2ccc(C(C)C)cc2)C1 (centres undefined) | 39.8 µM (active) |

| SMILES | Potency |
| --- | --- |
| CCCc1nc2c(C)cc(Br)cn2c1Cc1ccc(C)cc1 | 20 µM (active) |
| Clc1cccc(N2CCN(Cc3nnc(-c4ccccc4)o3)CC2)c1 | inactive |
| COc1cc(/C=C(\C#N)C(=O)Nc2cc(C(F)(F)F)ccc2Cl)ccc1OCC(=O)Nc1cccc(C(F)(F)F)c1 | inactive |
| CCCCCCc1cc2cc(S(=O)(=O)c3ccc(C)cc3)c(=O)oc2cc1O | inactive |
| CCOC(=O)c1ccc(-c2ccc(/C=N/NC(=O)c3cncc(Br)c3)o2)cc1 | inactive |
| CCN(CCNCC(O)COc1ccccc1C(C)C)c1cccc(C)c1 (centres undefined) | 39.8 µM (active) |
| Cc1ccsc1/C=C1\Oc2cc(O)ccc2C1=O | inactive |
| O=C1c2cccnc2C(=O)N1Cc1ccc(F)cc1S(=O)(=O)NCc1ccco1 | inactive |
| COc1ccccc1[C@@H]1C(c2cccc(Cl)c2)=NN(c2ccc(Br)cc2)[C@H]1C(=O)N1CCOC1=O | inactive |
| O=S(=O)(c1ccc(Cl)cc1)N(Cc1cccnc1)Cc1cc2ccccc2nc1O | 25.1 µM (active) |
| Cc1ccc(-n2c(S)nnc2Cn2c(C)nc3ccccc32)cc1 | inactive |
| Cc1ccccc1OCC(=O)N(Cc1ccco1)c1c(N)n(Cc2ccccc2)c(=O)[nH]c1=O | inactive |
| CCC(=O)Oc1ccc2c(C)c(Cl)c(=O)oc2c1 | inactive |
| Nc1cc(-c2ccccc2)nn1Cc1ccccc1 | inactive |
| CCc1ccc(C2=CC(c3cccc(Br)c3)n3nnnc3N2)cc1 (centres undefined) | inactive |
| CCC(C)N1C(=O)S/C(=C/c2ccc(N3CCOCC3)cc2C)C1=O (centres undefined) | inactive |
| N=c1c(C(=O)NCC2CCCO2)cc2c(=O)n3ccccc3nc2n1Cc1ccccc1 (centres undefined) | inactive |
| O=C(CC1CCCCC1)NCc1nc(-c2ccccc2)no1 | inactive |
| O=C(OCC(=O)N1CCN(c2ccc(F)cc2)CC1)c1cnc2ccccc2n1 | inactive |
| CNC(=O)c1cc2c(=O)n3cc(C)ccc3nc2n(C(C)C)c1=N | inactive |
| COC(=O)c1ccccc1-c1c2ccc(=N)cc-2oc2cc(N)ccc12 | inactive |
| Cc1ccc2nc3c(cc2c1)c(C)nn3-c1ccccc1 | inactive |
| COc1cc(C2CC(c3cccnc3)=NN2c2ccc(F)cc2)cc(OC)c1OC (centres undefined) | inactive |
| O=C(NCc1cccnc1)/C(=C\c1ccc(-c2cccc(Cl)c2)o1)S(=O)(=O)c1ccccc1 | 31.6 µM (active) |
